# High-throughput results: PubChem, National Center for Advancing Translational Sciences (NCATS)
# TDP1 cell noCPT – qHTS for Inhibitors of human tyrosyl-DNA phosphodiesterase 1 (TDP1): qHTS in cells in absence of CPT; hit rate 15% among 420,000; Potency, µM (highest dose often 46.2 µM), without a hit: top-dose activity change, negative = growth inhibition, actives largely listed as inhibitors; AID 686978, 2013; DT40 Tdp1-/- hTDP1 cells, no CPT, ATP luminescence, 48 h; note: potency is the fitted concentration of half-maximal effect; nearly all actives have a fitted effect of over 55% in size
#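 Chicken DT40 Tdp1-/- cells complemented with human TDP1, screened without camptothecin (DMSO vehicle only), 400 cells/well. Compounds pin-transferred, cells incubated at 37 °C for at least 48 hr. Growth read as ATP-dependent luminescence (CellTiter-Glo, 30 min at RT).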
# HT1080 IDH1KD tx – HT-1080 IDH1 knockdown cell toxicity (counter line); hit rate 2% among 360,000; HT-1080 IDH1 knockdown viability, ATP luminescence, 48 h; Potency, µM (doses to about 46.1 µM), for the others: top-dose activity, negative = toxicity, most hits filed as cytotoxic;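 note: potency is the fitted concentration of half-maximal effect; 0% = DMSO wells and -100% = cell-free medium wells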
#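 HT-1080-IDH1KD cells (IDH1 knocked down), 750/well in RPMI with 5% FBS, treated with compound 48 h at 37 degrees C. Viability by CellTiter-Glo luminescence, normalised to DMSO and no-cell wells; concentration-response curves classed.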
# TDP1 cell CPT – growth inhibition of DT40 Tdp1-/-;hTDP1 cells with camptothecin (screen for TDP1 inhibitors). chicken DT40 Tdp1-/-;hTDP1 cells + 20 nM CPT, ATP luminescence, 48 h. Potency, µM (doses to about 46.2 µM), for inactives: at the highest dose activity change, negative = growth inhibition, most hits filed as inhibitors. hit rate 12% among 420,000. AID 686979; note: potency is the fitted concentration of half-maximal effect; nearly all actives have a fitted effect of over 55% in size
#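 Chicken DT40 Tdp1-/- cells complemented with human TDP1, 400 cells/well, exposed to compounds plus 20 nM camptothecin for at least 48 h at 37 C; viability read as ATP content by CellTiter-Glo luminescence.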
# IL1B secr inh – inhibitors of inflammasome signaling (IL-1 beta secretion). THP-1 LPS/ATP IL-1B secretion, AlphaLISA, 16 h; hits give low values. activity change, % at 57.5 µM. hit rate 4.7% among 360,000; in the data active = activity change below about -50%; inconclusive = mostly about -30% to -49%
#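 Secreted IL-1B measured by AlphaLISA bead assay after 16 h compound exposure of THP-1 cells; compounds (final up to 57.5 uM) added 1 h before LPS (250 ng/mL) and ATP (1.25 mM) stimulation; lower signal means less secretion.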
# HT1080NT lethal – kills 2HG-producing HT-1080-NT fibrosarcoma cells; HT-1080-NT fibrosarcoma viability, CellTiter-Glo ATP luminescence, 48 h; hit rate 1.6% among 360,000; Potency, µM (top dose mostly 46.1 µM), without a hit: at the top dose activity, negative = less viability, usual class: cytotoxic;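 note: NT is the 2HG producing partner of a matched IDH1 knockdown line; potency is the fitted concentration of half-maximal effect; 0% = DMSO-treated cells and -100% = media-only wells without cells; nearly all actives have a fitted effect of over 55% in size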
#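 Toxicity toward the 2HG-producing NT line was scored as %Activity, normalised to DMSO and no-cell wells, from CellTiter-Glo luminescence after 48 hours' treatment.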
# The depositor's hits bear a star; ? = inconclusive; . = no result given; [ ] = remark or other dose. An excerpt weighted towards active compounds, which were near 19% of everything screened. Unless noted, calls come from the whole dose curve; as a rule, active = well fitted curve in the direction sought with a large enough effect; inconclusive = small, poorly fitted or top-dose-only effect, or another doubt; inactive = no such curve, though single readings can be large; an effect the other way counts as inactive or inconclusive. Unless noted, % is set by controls: 0 for no effect and ±100 for the full control effect.
SMILES,TDP1 cell noCPT,HT1080 IDH1KD tx,TDP1 cell CPT,IL1B secr inh,HT1080NT lethal
COc1ccc(OC)c(-c2csc(N(Cc3ccco3)C(=O)c3ccco3)n2)c1,20.6µM*,?,?,5.3,-3.6%
COc1ccc(-c2noc(-c3cccs3)n2)cc1OC,?,-2.6%,-2.1%,.,-4.6%
CC(=O)c1ccc(C(=O)NCc2nc(-c3ccccc3NC(=O)c3cc(C)oc3C)oc2C)cc1,-6.8%,.,-0.7%[9.04 µM],.,.
CC(C(=O)N/N=C/c1ccc(N(C)C)c(Br)c1)N(c1ccccc1)S(C)(=O)=O (stereo unspecified),9.2µM*,3.7%[9.24 µM],?,-7.4,-12.0%
CCOC(=O)c1ccc(-n2c(C)ccc2C)cc1,-5.1%,1.5%,-11.0%,-14.2,-3.4%
CCC1CCc2nc3sc(C(=O)Nc4cccc(C(F)(F)F)c4)c(N)c3cc2C1 (stereo unspecified),18.4µM*,.,?,.,.
COc1ccc(/C=N/NC(=O)c2cccc([N+](=O)[O-])c2)cc1OS(=O)(=O)c1ccc(C)cc1,2.59µM*,?,4.11µM*,16.0,?
COc1ccc(C(CNC(=O)c2ccc(OCc3csc(C)n3)cc2)N2CCCC2)cc1 (stereo unspecified),?,-4.6%,?,0.2,-5.9%
CCCCNC(=O)CSc1nnc(Cc2ccccc2)n1CC,-9.7%,1.3%,7.9%,6.2,1.3%
CC(=O)Nc1ccc(NC(=O)CCC(=O)OCC(=O)c2ccc(F)cc2)cc1,2.9%,-6.1%,-12.8%,-13.0,-5.5%
CCC(C)CN1C(=O)CN(S(C)(=O)=O)CC1(C)C(=O)NCc1ccccc1 (stereo unspecified),-13.2%,20.5%,8.6%,12.9,15.8%
C#CCSc1nncn1C(=O)/C=C/c1ccccc1,?,7.0%,13µM*,-80.7*,?
CCOc1ccc(CNC(=O)CN2C(=O)CSc3c2c(C)nn3-c2ccccc2)cc1,-14.4%,.,-0.8%,.,.
CCn1c(C(=O)N2CCCC(C(=O)N3CCN(c4cc(C)ccc4C)CC3)C2)cc2sccc21 (stereo unspecified),13µM*,.,?,.,.
CCOc1cc(/C=N/Nc2nc(=O)[nH]nc2C)ccc1O,-16.0%,-2.5%,23.3%,29.0,-1.5%
COc1ccc(-c2cc(C(=O)N/N=C/c3cccnc3)c3ccccc3n2)cc1,?,?,9.2µM*,-11.7,?
Cc1onc(-c2ccccc2)c1C(=O)Nc1sc2c(c1C#N)CCC2,?,?,29.1µM*,33.4,12.6µM*
Cn1cnnc1SCC(=O)N1CCC(Cc2ccccc2)CC1,18.4µM*,-6.3%,?,-0.9,-5.1%
COC(=O)c1cccc(Nc2nc3ccccc3nc2C)c1,?,?,18.4µM*,13.2,-26.2%
NNC(=O)CN1CCCc2ccccc21,-7.9%,0.0%,-4.8%,2.4,-6.6%
CC(=O)N(C1CC(C)C(C#N)(C#N)C1(C#N)C#N)N(C)C (stereo unspecified),0.581µM*,?,0.517µM*,-111.6*,-16.0%
NS(=O)(=O)c1ccc(NC(=O)CN2CCN(c3ccc(F)cc3)CC2)cc1,-22.3%,.,-16.5%,.,.
